Screening data (PubChem BioAssay)
The sample as a whole holds a higher share of hits than the screen did.
BL2 CD40 inh: CD40 pathway inhibition in BL2 cells; inhibition, % at 10 µM; AID 1053188; 83,000 compounds, 0.94% hits; BL2 NF-kB luciferase reporter, CD40L-induced, 4 h;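 active = mean inhibition of at least 50% with a set share of replicates also reaching that level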
Hits are given with their value; - = inactive; [ ] = remark or other dose.

SMILES | BL2 CD40 inh
C[C@@H]1CN(C)C(=O)c2cc(N(C)C)ccc2O[C@H]1CN(C)S(C)(=O)=O | -
COc1ccc(S(=O)(=O)Nc2ccc3c(c2)C(=O)N([C@H](C)CO)C[C@@H](C)[C@H](CN(C)C(=O)Nc2ccc(C(F)(F)F)cc2)OCCCC[C@@H](C)O3)cc1 | -
CCS(=O)(=O)N1CC2(CN(C)[C@H](CO)c3c2c2ccc(OC)cc2n3C)C1 | -
COc1cccc(S(=O)(=O)N2CC[C@@H]3[C@@H](CO)Nc4ccc(C#Cc5cccnc5)cc4[C@@H]32)c1 | -
COc1cc(OC)c(C(=O)OCC(=O)Nc2c(C)n(C)n(-c3ccccc3)c2=O)cc1OC | -
CO[C@H]1CN(C)C(=O)c2cc(NC(=O)Nc3ccccc3F)ccc2OC[C@H](C)N(CCC(F)(F)F)C[C@@H]1C | -
CC(=O)N(CCC(Cc1ccccc1)c1ccc2c(c1)OCO2)Cc1ccccc1F (stereo unspecified) | -
CCCC(=O)N1CCC2(CC1)CN(Cc1ccc(Cl)cc1)[C@H](CO)c1[nH]c3cc(OC)ccc3c12 | -
Cc1cccc(-c2ccc([C@H]3[C@@H](CO)N4CCCCN(S(=O)(=O)c5ccccc5F)C[C@@H]34)cc2)c1 | -
CCN(CC(=O)Nc1ccccc1C(F)(F)F)C(=O)Cc1sc(C)nc1-c1ccc(F)cc1 | -
COc1ccccc1N1CCN(c2ccc(-c3ccccc3)nn2)CC1 | 53
Cn1c(SC/C=C/c2ccccc2)nnc1-c1cccnc1 | -
Cc1ccccc1-c1ccc2c(c1)O[C@H](CN(C)C(=O)Nc1ccc(C(F)(F)F)cc1)[C@H](C)CN([C@@H](C)CO)S2(=O)=O | -
O=C(NCCc1ccncc1)[C@@H]1[C@@H](CO)[C@@H]2Cn3c(ccc(-c4cccnc4)c3=O)[C@@H]2N1C(=O)C1CC1 | -
N#C[C@H]1[C@@H](c2ccc(C#CC3CCCCC3)cc2)[C@@H](CO)N1C(=O)Nc1ccc(F)cc1 | 62[25 µM]
CC(=O)Nc1ccc2c(c1)C(=O)N(C)C[C@H](C)[C@@H](CN(C)S(C)(=O)=O)O2 | -
O=C(c1cnccn1)N1CC(=O)N2[C@H](CO)[C@H](c3ccc(-c4cccc(F)c4)cc3)[C@H]2C1 | -
COc1cccc(S(=O)(=O)N2C[C@H](O)COC[C@H]3O[C@H](CC(=O)NCCCN4CCOCC4)CC[C@@H]32)c1 | -
CCc1nnc(NC(=O)c2cc3c(s2)CCCCC3)s1 | -
CN1C[C@@H]2[C@H](c3ccccc31)[C@H](CO)N2C(=O)C1CCCC1 | -
C[C@@H]1CN(C)C(=O)c2cc(N)ccc2O[C@@H]1CN(C)C | -
COc1ccc(CCNC(=O)c2cccc(S(=O)(=O)N3CCCC3)c2)cc1 | -
O=S(=O)(c1ccccc1F)N1C[C@@H]2[C@H](c3ccccc31)[C@H](CO)N2Cc1ccc2c(c1)OCO2 | -
N#C[C@@H]1[C@@H](c2ccccc2C2=CCCCC2)[C@@H](CO)N1C(=O)Cc1ccncc1 | -
Cc1nnc(NC(=O)c2ccc(N3CCCC3=O)cc2)s1 | -
SMILES | BL2 CD40 inh
N#CC1(NC(=O)COC(=O)c2cc([N+](=O)[O-])ccc2N2CCOCC2)CCCCC1 | -
CNc1c2cccc(C)c2nc2c(C(=O)NCCN(C)C)cccc12 | 86
COC(=O)[C@@H]1[C@@H](CO)[C@@H]2Cn3c(ccc(-c4ccccc4OC)c3=O)[C@@H]2N1CC1CCCC1 | -
CN1C(=O)c2cc(NC(=O)c3cnccn3)ccc2OC[C@H]2O[C@H](CC(=O)NCC3CC3)CC[C@H]21 | -
CC(=O)Nc1cccc2c1O[C@H](CN(C)C(=O)OC(C)(C)C)[C@@H](C)CN(C)C2=O | -
C/C=C/c1ccc([C@H]2[C@@H](CO)N(CC3CC3)[C@@H]2CN(C(C)=O)C(C)C)cc1 | -
COc1ccc(NC(=O)Nc2ccc3c(c2)C(=O)N([C@@H](C)CO)C[C@@H](C)[C@@H](CN(C)Cc2ccc(C(F)(F)F)cc2)OCCCC[C@H](C)O3)cc1 | -
O=C(c1cccnc1)N1C[C@@H]2[C@H](c3ccccc31)[C@@H](CO)N2C(=O)C1CCCCC1 | -
COc1ccc(C(=O)Nc2ccc(N3CCOCC3)cc2)cc1S(=O)(=O)N1CCCC1 | -
O=[N+]([O-])c1ccc2ncnc(Nc3ccc4c(c3)OCCO4)c2c1 | 36
COc1cccc(-c2ccc3c(c2)[C@@H]2[C@@H](CCN2C(=O)NC2CCCCC2)[C@H](CO)N3C)c1 | -
O=C(NCC1CCCCC1)[C@@H]1[C@@H](CO)[C@@H]2Cn3c(cccc3=O)[C@H]1N2C(=O)c1ccncc1 | -
Cc1ccc(S(=O)(=O)N(C)C[C@@H]2OCCCC[C@@H](C)Oc3ccc(NS(=O)(=O)c4cccs4)cc3C(=O)N([C@@H](C)CO)C[C@@H]2C)cc1 | -
COC(=O)c1ccc(CSCc2ccc(C(=O)OC)o2)o1 | -
c1ccc(CCc2ccccc2-c2nc(-c3ccccn3)no2)cc1 | -
COc1cccc(-c2ccc([C@H]3[C@@H](CO)N(C(=O)c4ccccn4)[C@H]3C#N)cc2)c1 | -
C[C@@H]1CN([C@@H](C)CO)C(=O)Cc2cc(NS(=O)(=O)c3ccc(F)cc3)ccc2O[C@H]1CN(C)Cc1ccc(C(F)(F)F)cc1 | 72
COCCNC(=O)C[C@@H]1CC[C@H]2[C@@H](COC[C@H](O)CN2C(=O)c2cc(Cl)cc(Cl)c2)O1 | -
COc1ccccc1C(=O)COC(=O)c1cccs1 | -
CCCN1C[C@@H](C)[C@@H](OC)CN(C)C(=O)c2ccc(NS(=O)(=O)c3cn(C)cn3)cc2OC[C@H]1C | -
C[C@@H]1CN(C)C(=O)c2cc(N(C)C)ccc2O[C@H]1CN(C)C | -
CN(CC(=O)N1CCCCC1)S(=O)(=O)c1ccc(Cl)cc1 | -
COc1ccc(-c2cc(C(=O)N3CCCC3)no2)cc1OC | -
O=C(Nc1ccc(C(F)(F)F)cc1)Nc1ccc2c(c1)[C@H]1C[C@@H](CC(=O)N3CCc4ccccc4C3)O[C@H](CO)[C@H]1O2 | 50[25 µM]
CCOC(=O)c1cn2nc(N3CCCCC3)ccc2n1 | 66
SMILES | BL2 CD40 inh
CC(C)NC(=O)N1[C@@H]2CN(CC(F)(F)F)C[C@H]1C2c1ccccc1 (stereo partly specified) | -
CCCC(=O)O[C@]1(C(=O)CCl)[C@@H](C)C[C@H]2[C@@H]3CCC4=CC(=O)C=C[C@]4(C)[C@@]3(F)C(=O)C[C@@]21C | -
O=C(Nc1ccc(C(F)(F)F)cc1)Nc1ccc2c(c1)[C@H]1C[C@@H](CC(=O)N3CCc4ccccc4C3)O[C@@H](CO)[C@H]1O2 | 65[25 µM]
C(=NN1CCCCCC1)c1ccc2ccccc2n1 | 77
Cc1ccc(OCc2cc(C(=O)N3CCc4sccc4C3)no2)cc1C | 38
CCc1nc(SCc2ccc(C(=O)OC)o2)n[nH]1 | -
CC(C)[C@@H](C)NC(=O)N(C)C[C@H]1OCc2ccccc2-c2ccccc2C(=O)N([C@H](C)CO)C[C@H]1C | -
Cc1sc2ncnc(Sc3nnnn3-c3ccccc3)c2c1C | 46.5
CCc1ccc2oc(-c3ccc(OC)cc3)cc(=Nc3c(C)n(C)n(-c4ccccc4)c3=O)c2c1 | 50
CCOC(=O)c1cn2nc(N3CCCC3)ccc2n1 | -
O=C(COC(=O)c1cc([N+](=O)[O-])ccc1N1CCOCC1)Nc1cc(F)ccc1F | -
C[C@@H]1CN([C@H](C)CO)C(=O)c2ccccc2-c2ccccc2CO[C@H]1CN(C)C(=O)[C@H](C)c1ccccc1 | -
